An excerpt weighted towards active compounds, which were near 1.6% of everything screened.
SKBR3 24h inh: SK-BR-3 proliferation inhibitors. SK-BR-3 viability, CellTiter-Glo ATP luminescence, 24 h; hits give low values. viability, % at 10 µM. 41,000 compounds, 0.47% hits. AID 847;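 active means viability at or below the median of all test compounds minus 3 SD, in both replicates if run twice, cut at about 45% in these data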;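 further: 100% = median untreated cell wells and 0% = median positive control drug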
mHtt clearance: mutant huntingtin protein clearance; HeLa Exon1htt(103Q)mCFP, aggregate imaging; zero = plate's median compound well; inhibition, % at 1.5 µM; 47,000 compounds, 0.42% hits; AID 853;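 active means inhibition of aggregate fluorescence above about 70%, also judged a hit by eye on the cell image, limit read from the data, passing the limit was not always enough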;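 further: cells exposed to compound for three days before fixation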
Cdc25B inh: inhibitors of human Cdc25B phosphatase | inhibition, %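 (compounds tested at 10 µM final in the well)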 | AID 368 | 65,000 compounds, 0.1% hits | recombinant Cdc25B, OMFP fluorescence Ex485/Em525 | P30305; in the data active means inhibition above about 50%
Target sequence (P30305 whole entry, looked up): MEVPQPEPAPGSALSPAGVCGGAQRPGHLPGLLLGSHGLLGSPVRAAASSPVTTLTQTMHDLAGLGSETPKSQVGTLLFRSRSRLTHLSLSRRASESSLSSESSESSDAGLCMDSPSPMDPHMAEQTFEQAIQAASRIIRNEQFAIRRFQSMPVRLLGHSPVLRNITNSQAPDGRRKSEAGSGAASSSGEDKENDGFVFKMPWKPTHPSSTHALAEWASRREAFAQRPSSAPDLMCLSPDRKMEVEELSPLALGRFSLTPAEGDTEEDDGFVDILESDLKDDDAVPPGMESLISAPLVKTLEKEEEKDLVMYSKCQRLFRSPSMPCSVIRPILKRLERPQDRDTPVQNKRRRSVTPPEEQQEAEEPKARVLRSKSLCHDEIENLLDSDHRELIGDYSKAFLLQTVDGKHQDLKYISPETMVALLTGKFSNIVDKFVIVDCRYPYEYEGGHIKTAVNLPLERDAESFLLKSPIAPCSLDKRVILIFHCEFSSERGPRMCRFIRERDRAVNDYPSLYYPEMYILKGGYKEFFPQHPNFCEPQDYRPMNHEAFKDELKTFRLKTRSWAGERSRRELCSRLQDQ
DUSP1 inh: human dual specificity phosphatase 1 inhibition | inhibition, %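 (compounds tested at a single concentration somewhere between 10 and 100 µM)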 | 65,000 compounds, 0.15% hits | recombinant MKP-1, OMFP hydrolysis fluorescence | AID 374;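 active means inhibition above about 50%, limit read from the data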;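 further: 0% = DMSO max control wells and 100% = wells with enzyme stopped by NaOH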
Jurkat tox 60K: cytotoxic compounds reducing Jurkat cell viability; inhibition, % at 4 µM; 56,000 compounds, 1.2% hits; Jurkat E6.1 viability, ATP luminescence, 48 h;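 active means inhibition above the mean inhibition of all tested compounds plus 3 SD, cut at about 28% in these data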
* hit, by the source's call; i = inactive; ? = inconclusive; / = not tested or not shown.

SMILES	SKBR3 24h inh	mHtt clearance	Cdc25B inh	DUSP1 inh	Jurkat tox 60K
Cc1nc(CCNC(=O)COc2ccccc2)cs1	/	74*	3	5	0
CCCC(C)c1nnc(NC(=O)c2cc(C(=O)OC)cc([N+](=O)[O-])c2)s1 (stereo not drawn)	/	47	/	/	/
CSc1ccc(/C=N/n2nnnc2N)cc1	50	/	4	-2	4
O=C(Cn1nnc(-c2ccccc2Cl)n1)N1CCN(S(=O)(=O)c2ccc(Cl)cc2)CC1	/	76*	1	24	2
CCCCNC(=O)C(C#N)c1nc2ccccc2nc1N1CCN(c2ccccc2F)CC1 (stereo not drawn)	101	-13	20	-45	/
O=c1[nH]c(C2CCCN(S(=O)(=O)c3ccccc3)C2)nc2c1nnn2Cc1ccccc1 (stereo not drawn)	/	41	-3	41	3
CCOC(=O)Nc1c(C(=O)OC)[nH]c2cc(OC)ccc12	105	/	13	-3	43*
Cc1nc2ccc(S(=O)(=O)NC(C(=O)NCc3ccco3)C(C)C)cc2s1 (stereo not drawn)	/	/	60*	13	-3
CCc1nnc(NC(=O)CSc2nc3cccnc3n2C2CCCCC2)s1	85	41	-4	26	29*
CSc1nc(-c2ccccc2O)nc(-c2ccccc2O)n1	99	/	-4	-34	3
O=c1[nH]c(C2CCCN(S(=O)(=O)c3ccccc3)C2)nc2c1nnn2Cc1ccccc1F (stereo not drawn)	31*	/	17	24	6
Cc1cc(/N=C/C=C2\N(C)c3ccccc3C2(C)C)n(CCC#N)n1	/	11	-7	0	-1
CCN1CCN(c2ncc(C(=O)Nc3cc(Cl)ccc3OC)c3ccccc23)CC1	33*	/	-12	23	11
Cc1c(C(=O)OCC2CCCO2)[nH]c2c1C(=O)CC(c1ccco1)C2 (stereo not drawn)	74	/	5	5	78*
COc1ccc(OC)c(NC(=O)Cn2cc(C(=O)c3ccco3)c3ccccc32)c1	83	76*	-7	7	6
CCOc1ccccc1NC(=O)Cn1nnc(C(=O)NCc2ccco2)c1N	/	/	12	-10	98*
FC(F)(F)c1cc(-c2ccco2)nc(NCc2ccco2)n1	88	-26	0	12	/
Cc1ccc2c(c1)N(CC(=O)NCCc1c[nH]c3ccccc13)C(=O)CO2	90	/	1	4	0
O=C(COC(=O)Cc1cccs1)Nc1ccccc1	95	-6	7	5	-4
CCc1ccccc1NC(=O)CN1C(=O)C2CCCN2c2ncc(Cl)cc21 (stereo not drawn)	96	35	-6	4	12
Cc1cc(C)n2nc3nc4c(cc3c2n1)CCCC4	87	/	-5	3	/
COC(=O)c1ccc(NC(=O)CSc2nccn2CCc2ccccc2)cc1	/	-68	/	/	/
Cc1nonc1OCCNC(=O)C12CC3CC(CC(C3)C1)C2	90	-8	4	0	0
CC1(C)Cc2nc3sc4c(SCC(=O)NCc5ccco5)ncnc4c3cc2CO1	88	-196	-1	18	78*
COc1ccc(OC)c(C2CC(=O)c3c([nH]c(C(=O)OCC4CCCO4)c3C)C2)c1 (stereo not drawn)	/	7	-1	17	4
SMILES	SKBR3 24h inh	mHtt clearance	Cdc25B inh	DUSP1 inh	Jurkat tox 60K
O=C(COc1ccc(F)c(Cl)c1)c1ccc[nH]1	/	-8	0	6	8
CCOc1ccccc1NS(=O)(=O)c1ccc(OC)c(OC)c1	74	/	-6	-2	11
COc1ccc(-c2cn3c(C)c(C(=O)N4CCN(c5ccc(OC)cc5)CC4)sc3n2)cc1	/	/	-3	19	10
O=C(Nc1nnc(CC(=O)N2CCCC2)s1)c1cnccn1	90	/	-4	7	/
CCOC(=O)c1c(C)c(C(=O)Nc2cc(F)ccc2F)c(C)n1C	/	/	-4	4	40*
CCCOCCOC(=O)c1[nH]c2c(c1C)C(=O)CC(c1cc(OC)ccc1OC)C2 (stereo not drawn)	/	/	-9	2	22
COc1ccccc1-c1nnc2sc(-c3ccc(N(C)C)cc3)nn12	78	/	10	29	99*
O=C(Nc1nc(-c2ccccn2)cs1)c1ccc(Cl)s1	/	/	-20	-8	48*
Cc1noc(C)c1CSc1nc2ccccc2nc1NS(=O)(=O)c1ccc(Cl)cc1	/	/	9	32	76*
O=C(NC1CCCC1)C1C2C=CC(C2)C1C(=O)N1CCOCC1 (stereo not drawn)	101	78*	7	-1	4
O=C1C2ON(c3ccc(Cl)cc3)C(c3ccco3)C2C(=O)N1c1ccccc1 (stereo not drawn)	/	14	-1	8	-4
COc1ccc(C2C3=C(CCCC3=O)Nc3nc4ccccc4n32)c(OC)c1OC (stereo not drawn)	70	/	3	3	0
O=C(NCc1ccco1)C(c1cccs1)N(Cc1ccccc1)C(=O)Cn1nnc2ccccc21 (stereo not drawn)	/	/	8	14	2
Cc1ccccc1N1C(=O)N(c2cccc(C(F)(F)F)c2)C2CS(=O)(=O)CC21 (stereo not drawn)	92	-7	3	13	1
Oc1ccc(CN2CCN(c3ccccc3)CC2)c2cccnc12	/	-16	/	/	/
CC1CC(C)(C)Nc2ccc(OC(=O)c3ccco3)cc21 (stereo not drawn)	20*	16	-13	-1	9
O=C(Nc1nnc(/N=C/c2ccco2)s1)c1ccc(F)cc1	89	71*	0	5	8
CCCn1c(=O)n(C)c(=O)c2c3oc(=O)c(NC(=O)c4ccc(F)cc4)cc3[nH]c21	/	/	-5	-1	-7
CCN(CC)c1ccc2c(c1)OC(N)=C(C#N)C2c1cccnc1 (stereo not drawn)	93	/	13	22	97*
COc1cccc(C2=CC(c3ccc(OC)c(OC)c3OC)n3nnnc3N2)c1 (stereo not drawn)	100	/	-1	4	23
CC(C)C(=O)N1CCN(c2ccc(NC(=O)c3cccs3)cc2)CC1	/	79*	/	/	/
COc1cc(NS(=O)(=O)c2ccc(OC)c(C)c2C)c(OC)cc1Cl	86	/	-16	-7	79*
CN(C)c1ccc(-c2nn3c(-c4ccccc4Cl)nnc3s2)cc1	83	/	5	-1	82*
CCOc1ccc(CC(=O)Nc2c(C(N)=O)oc3ccccc23)cc1OCC	34*	/	-2	-7	-2
COc1ccccc1OCCC(=O)OCC(=O)Nc1ncc(Cl)cc1Cl	/	/	0	-9	0
SMILES	SKBR3 24h inh	mHtt clearance	Cdc25B inh	DUSP1 inh	Jurkat tox 60K
O=C(c1cccs1)N1CCC(c2nc(-c3ccc(S(=O)(=O)N4CCOCC4)cc3)no2)CC1	104	/	-16	20	-6
COc1cc2c(cc1OC)CN(C(=O)c1cc3ccccc3oc1=O)CC2	/	-5	-8	6	60*
O=C1OCCC1Sc1nc2cc(Cl)ccc2s1 (stereo not drawn)	/	/	-6	0	-4
Cc1c(NC(=O)C(C)N2CC(C)OC(C)C2)c(=O)n(-c2ccccc2)n1C (stereo not drawn)	/	10	-2	8	8
Cc1c(C(=O)OC2CCCC2)[nH]c2c1C(=O)CC(c1ccco1)C2 (stereo not drawn)	/	/	-3	5	100*
Cc1cc(N2CCN(C/C=C/c3ccccc3)CC2)n2ncnc2n1	82	/	-5	11	37*
CCCCCCn1c(NCC)nc2c1c(=O)n(C)c(=O)n2C	79	35	2	29	78*
Cc1c(-c2cccs2)[n+](=O)c2c(n1[O-])CCCCC2	86	1	-14	3	/
Cc1noc(C)c1CSc1nc2ccccc2c(=O)n1-c1ccc(F)cc1F	/	?	7	-13	92*

Screening results as filed in PubChem.
